Measurements taken from ChEMBL document CHEMBL4808148, “HDAC6 screening dataset using tau-based substrate in an enzymatic assay yields selective inhibitors and activators” (2021).
Out of some 5,600 compounds screened, about 390 (7%) showed an effect of 50% or more. For the sample, strong results were picked, then their nearest neighbours and some compounds at random.

Target: T1, Protein deacetylase HDAC6 (Homo sapiens) (UniProt Q9UBN7)
T1 sequence (whole entry): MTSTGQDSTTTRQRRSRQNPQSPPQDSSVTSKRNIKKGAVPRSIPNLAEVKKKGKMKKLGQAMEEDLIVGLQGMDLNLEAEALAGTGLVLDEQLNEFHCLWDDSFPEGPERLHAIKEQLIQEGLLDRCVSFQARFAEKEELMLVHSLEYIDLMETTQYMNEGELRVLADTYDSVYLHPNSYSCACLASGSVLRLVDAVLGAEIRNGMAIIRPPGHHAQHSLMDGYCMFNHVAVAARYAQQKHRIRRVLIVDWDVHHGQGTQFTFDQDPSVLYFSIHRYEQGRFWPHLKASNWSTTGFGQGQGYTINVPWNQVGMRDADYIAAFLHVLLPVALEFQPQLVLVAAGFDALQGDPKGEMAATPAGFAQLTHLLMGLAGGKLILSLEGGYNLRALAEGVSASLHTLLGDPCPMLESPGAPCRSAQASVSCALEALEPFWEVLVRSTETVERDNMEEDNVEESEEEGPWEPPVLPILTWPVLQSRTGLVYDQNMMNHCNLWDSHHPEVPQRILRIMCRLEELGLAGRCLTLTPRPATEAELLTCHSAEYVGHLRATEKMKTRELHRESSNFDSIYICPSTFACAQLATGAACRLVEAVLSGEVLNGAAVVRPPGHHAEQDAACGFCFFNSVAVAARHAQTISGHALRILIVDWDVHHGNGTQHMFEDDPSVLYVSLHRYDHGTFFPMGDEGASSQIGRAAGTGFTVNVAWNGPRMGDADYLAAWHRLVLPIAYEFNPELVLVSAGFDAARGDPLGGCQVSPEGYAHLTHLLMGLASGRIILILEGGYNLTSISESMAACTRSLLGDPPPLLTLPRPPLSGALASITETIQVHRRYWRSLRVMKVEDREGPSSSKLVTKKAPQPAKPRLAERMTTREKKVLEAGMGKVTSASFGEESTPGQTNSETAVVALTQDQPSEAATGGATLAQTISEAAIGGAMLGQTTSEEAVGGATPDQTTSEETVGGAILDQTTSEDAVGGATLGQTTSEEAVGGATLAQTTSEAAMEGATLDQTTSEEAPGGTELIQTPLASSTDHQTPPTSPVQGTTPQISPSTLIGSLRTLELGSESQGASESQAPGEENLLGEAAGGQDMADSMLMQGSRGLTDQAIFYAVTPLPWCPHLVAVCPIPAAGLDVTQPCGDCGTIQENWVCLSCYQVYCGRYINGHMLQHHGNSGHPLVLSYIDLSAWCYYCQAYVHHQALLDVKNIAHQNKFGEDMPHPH
Settings: at 10 µM

Going from `O=C(O)Cc1ccc(OCc2ccccc2)c(Cl)c1` to `O=C(O)Cc1ccc2c(c1)C(=O)c1ccccc1CO2`, the inhibition rises from -0.75% to 75%.

First: O=C(O)c1ccc(N2N=C(Cc3ccccc3)/C(=C\c3ccc(-c4ccccc4F)o3)C2=O)cc1
Second: O=C(O)CCc1ccc(NCc2cccc3c2CCCN3CCOc2ccccc2)cc1F
The inhibition of the first is lower: 5.2% for the first, 8.07% for the second.

First: CC(C)OC(=O)N[C@H]1Cc2c(n(Cc3ccccn3)c3ccc(C#N)cc23)C1
Second: OCCNC1CCCc2c1[nH]c1ccc(-c3ccccc3)cc21 (configuration not stated)
The inhibition of the first is lower: -8.91% for the first, 59.1% for the second.

Compared with `CC(C)(C)c1ccc(-c2nc3ccccc3[nH]2)cc1`, `CC(C)(C)c1ccc(O)cc1` is lower in inhibition: 105% for the first, 17.6% for the second.

First: C#CCC(Cc1cnc2nc(N)nc(N)c2n1)c1ccc(C(=O)N[C@@H](CCC(=O)O)C(=O)O)cc1 (some centres not stated)
Second: O=C(NO)c1cnc(N2CCN(S(=O)(=O)c3ccc4ccccc4c3)CC2)nc1
The inhibition of the first is lower: 30% for the first, 102% for the second.

Going from `Oc1cc(CNC(=S)/C=C/c2cc(O)c(O)c(Br)c2)cc(O)c1O` to `O=C(Nc1cc(C(F)(F)F)cc(C(F)(F)F)c1)c1cc(Cl)ccc1O`, the inhibition falls from 36% to 3.28%.

Compared with `COc1ccc(N(C(=O)Oc2c(C)cccc2C)c2ccnc(Nc3ccc(N4CCN(C)CC4)cc3)n2)c(OC)c1`, `COc1cc(N2CCN(C)CC2)ccc1Nc1ncc2c(n1)N(C)c1ccccc1C(=O)N2C` is lower in inhibition: 102% for the first, 0.79% for the second.

First: COC(=O)c1ccc(N2CCN(C)CC2)c(NC(=O)c2cccc(OC)c2)c1
Second: COc1ccc(S(=O)(=O)N2CCCN(S(=O)(=O)c3ccc(OC)c(OC)c3)CC2)cc1OC
The inhibition of the first is lower: 5.02% for the first, 5.48% for the second.

Going from `Cn1c(C#N)ccc1-c1ccc2c(c1)C(C)(C)OC(=S)N2` to `CC(=O)NCCNc1cc(Cl)nn2c(-c3cccc(S(=O)(=O)N(C)C)c3)c(C)nc12`, the inhibition rises from 12.5% to 15.6%.

Compared with `CC(C)CN(C[C@@H](OP(=O)(O)O)[C@H](Cc1ccccc1)NC(=O)O[C@H]1CCOC1)S(=O)(=O)c1ccc(N)cc1`, `CC1=CC(=C(c2ccc(N)cc2)c2ccc(N)cc2)C=CC1=N` is higher in inhibition: 7.63% for the first, 57.5% for the second.

Going from `CCCN(CCC)C(=O)Cc1c(-c2ccc(Cl)cc2)nc2ccc(Cl)cn12` to `CN(C)/N=N/c1ccc(C(=O)O)cc1`, the inhibition rises from -6.78% to 26.9%.

First: O=C(O)c1ccccc1NC(=O)C12CC3CC(CC(C3)C1)C2
Second: CC1(C)CC[C@]2(C(=O)O)CC[C@]3(C)[C@H](C(=O)C=C4[C@@]5(C)C=C(C#N)C(=O)C(C)(C)[C@@H]5CC[C@]43C)[C@@H]2C1
The inhibition of the first is lower: 8.92% for the first, 11.2% for the second.

First: O[C@@](Cc1nc(CC2(C(F)(F)F)CC2)c[nH]1)(c1ccc(-n2cccn2)cc1)C(F)(F)F
Second: CCc1nc(C)ccc1O
The inhibition of the first is lower: -0.94% for the first, 3.81% for the second.

`N[C@@H](CSCC(=O)O)C(=O)O` gave an inhibition of 17.8%.
